Results as given in PMC7862700, “An all-to-all approach to the identification of sequence-specific readers for epigenetic DNA modifications on cytosine”.

Assays:
Assay in all cases: DAPPL (digital affinity profiling via proximity ligation, sequencing); 10 mM Tris-HCl pH 7.5, 50 mM NaCl, 1 mM DTT, 4% glycerol, room temperature, 30 min; GST-TFs on glutathione beads, 16-mer random dsDNA library, 0.1% formaldehyde crosslink after washing; high values mean tight binding
[1] = molecular target: T1, FEV (Homo sapiens, UniProt Q99581 1-238); settings: protein: recombinant; tags: N-terminal GST; dsDNA, one strand shown
T1 sequence: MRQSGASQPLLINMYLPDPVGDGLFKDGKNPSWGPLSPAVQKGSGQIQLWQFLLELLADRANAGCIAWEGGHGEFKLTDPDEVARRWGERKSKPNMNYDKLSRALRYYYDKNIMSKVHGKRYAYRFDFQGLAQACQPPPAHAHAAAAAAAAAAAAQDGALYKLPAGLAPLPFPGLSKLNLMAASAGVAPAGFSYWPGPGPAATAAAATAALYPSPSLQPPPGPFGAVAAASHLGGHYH
Procedure, shortened: (§1)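 Binding signal is given per hexamer as its read frequency for a factor divided by its frequency in the tag-only sample. GST-fused human transcription factors were expressed in yeast, captured on glutathione beads, barcoded with DNA and pooled with that sample, then incubated with 200 nmole of a 16-mer random double-stranded DNA library in Tris/NaCl/DTT/glycerol buffer for 30 min at room temperature. The pools were then washed, crosslinked, proximity-ligated, amplified by PCR and sequenced on an Illumina NextSeq500.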

[2] = molecular target: ETV5 (Homo sapiens, UniProt P41161 1-510); settings: protein: recombinant; tags: N-terminal GST; dsDNA, one strand shown
Chain of ETV5 (P41161 whole entry): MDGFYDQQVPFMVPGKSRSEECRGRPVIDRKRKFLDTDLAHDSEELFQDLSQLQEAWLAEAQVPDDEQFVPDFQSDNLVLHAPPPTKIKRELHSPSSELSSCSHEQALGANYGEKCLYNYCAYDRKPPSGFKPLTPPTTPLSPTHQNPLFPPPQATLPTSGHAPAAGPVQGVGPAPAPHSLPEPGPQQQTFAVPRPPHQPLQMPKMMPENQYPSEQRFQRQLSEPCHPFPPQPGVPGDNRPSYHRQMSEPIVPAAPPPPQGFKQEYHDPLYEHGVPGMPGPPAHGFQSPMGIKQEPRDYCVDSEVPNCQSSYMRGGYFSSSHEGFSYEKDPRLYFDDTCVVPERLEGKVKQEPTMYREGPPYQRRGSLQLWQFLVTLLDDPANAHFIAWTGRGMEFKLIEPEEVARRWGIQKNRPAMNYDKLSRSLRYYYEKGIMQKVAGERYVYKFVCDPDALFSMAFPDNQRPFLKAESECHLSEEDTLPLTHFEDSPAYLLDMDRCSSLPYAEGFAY
Procedure, shortened: as §1

[3] = molecular target: HSF1 (Homo sapiens, UniProt Q00613 1-529); settings: protein: recombinant; tags: N-terminal GST; chain copies: 3; dsDNA, one strand shown
Chain of HSF1 (Q00613 whole entry): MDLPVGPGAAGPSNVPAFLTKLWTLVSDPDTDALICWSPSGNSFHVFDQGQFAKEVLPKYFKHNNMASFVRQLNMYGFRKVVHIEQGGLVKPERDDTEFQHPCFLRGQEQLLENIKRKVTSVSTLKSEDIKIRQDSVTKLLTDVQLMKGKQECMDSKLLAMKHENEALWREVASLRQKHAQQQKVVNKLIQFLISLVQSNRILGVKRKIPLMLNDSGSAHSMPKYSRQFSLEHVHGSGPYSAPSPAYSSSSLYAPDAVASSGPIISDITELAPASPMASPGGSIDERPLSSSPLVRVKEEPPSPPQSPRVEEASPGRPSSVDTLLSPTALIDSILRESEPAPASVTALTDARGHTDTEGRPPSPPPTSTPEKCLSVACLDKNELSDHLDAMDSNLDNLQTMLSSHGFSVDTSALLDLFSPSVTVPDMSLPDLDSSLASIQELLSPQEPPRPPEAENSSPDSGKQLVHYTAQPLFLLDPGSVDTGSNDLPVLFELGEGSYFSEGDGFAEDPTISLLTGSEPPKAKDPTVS
Procedure, shortened: as §1

[4] = molecular target: T2, SPIC (Homo sapiens, UniProt Q8N5J4 1-248); settings: protein: recombinant; tags: N-terminal GST; dsDNA, one strand shown
T2 sequence: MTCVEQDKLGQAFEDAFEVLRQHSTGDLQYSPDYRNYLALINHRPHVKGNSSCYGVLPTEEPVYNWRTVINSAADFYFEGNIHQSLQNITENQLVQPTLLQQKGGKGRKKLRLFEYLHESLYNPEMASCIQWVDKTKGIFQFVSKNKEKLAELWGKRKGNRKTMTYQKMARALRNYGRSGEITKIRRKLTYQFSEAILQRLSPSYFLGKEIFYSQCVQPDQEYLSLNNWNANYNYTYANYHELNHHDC
Procedure, shortened: as §1

[5] = molecular target: ELF4 (Homo sapiens, UniProt Q99607 1-663); settings: protein: recombinant; tags: N-terminal GST; dsDNA, one strand shown
Chain of ELF4 (Q99607 whole entry): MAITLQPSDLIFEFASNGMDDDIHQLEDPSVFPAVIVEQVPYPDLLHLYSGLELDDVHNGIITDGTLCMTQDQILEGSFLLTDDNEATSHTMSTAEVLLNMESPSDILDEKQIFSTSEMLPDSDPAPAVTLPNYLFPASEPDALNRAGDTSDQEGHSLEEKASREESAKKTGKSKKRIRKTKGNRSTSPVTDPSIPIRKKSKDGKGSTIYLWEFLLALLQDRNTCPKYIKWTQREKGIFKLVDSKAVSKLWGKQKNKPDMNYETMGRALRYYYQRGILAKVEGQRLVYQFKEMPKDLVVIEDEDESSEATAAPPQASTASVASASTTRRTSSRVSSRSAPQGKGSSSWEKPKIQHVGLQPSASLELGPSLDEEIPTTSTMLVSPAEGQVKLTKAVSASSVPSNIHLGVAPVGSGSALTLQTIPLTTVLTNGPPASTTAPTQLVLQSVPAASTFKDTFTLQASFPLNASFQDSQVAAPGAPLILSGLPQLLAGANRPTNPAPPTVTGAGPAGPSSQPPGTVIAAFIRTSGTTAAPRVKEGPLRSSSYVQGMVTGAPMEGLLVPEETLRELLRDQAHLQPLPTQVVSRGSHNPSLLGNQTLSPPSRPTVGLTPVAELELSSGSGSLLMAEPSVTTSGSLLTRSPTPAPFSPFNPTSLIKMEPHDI
Procedure, shortened: as §1

[6] = molecular target: T3, ELK4 (Homo sapiens, UniProt P28324-2 1-405); settings: protein: recombinant; tags: N-terminal GST; dsDNA, one strand shown
T3 sequence: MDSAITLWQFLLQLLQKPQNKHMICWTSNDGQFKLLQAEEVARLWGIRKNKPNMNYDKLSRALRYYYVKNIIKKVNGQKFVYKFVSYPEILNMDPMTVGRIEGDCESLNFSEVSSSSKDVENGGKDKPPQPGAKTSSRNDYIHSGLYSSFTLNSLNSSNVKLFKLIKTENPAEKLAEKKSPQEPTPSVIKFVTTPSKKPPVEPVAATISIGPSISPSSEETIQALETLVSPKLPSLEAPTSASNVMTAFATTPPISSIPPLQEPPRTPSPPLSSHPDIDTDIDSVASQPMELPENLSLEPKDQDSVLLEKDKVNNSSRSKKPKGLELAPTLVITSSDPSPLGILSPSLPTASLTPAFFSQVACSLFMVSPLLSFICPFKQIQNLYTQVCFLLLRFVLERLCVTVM
Procedure, shortened: as §1

[7] = molecular target: T4, ETV2 (Homo sapiens, UniProt O00321 1-342); settings: protein: recombinant; tags: N-terminal GST; dsDNA, one strand shown
T4 sequence: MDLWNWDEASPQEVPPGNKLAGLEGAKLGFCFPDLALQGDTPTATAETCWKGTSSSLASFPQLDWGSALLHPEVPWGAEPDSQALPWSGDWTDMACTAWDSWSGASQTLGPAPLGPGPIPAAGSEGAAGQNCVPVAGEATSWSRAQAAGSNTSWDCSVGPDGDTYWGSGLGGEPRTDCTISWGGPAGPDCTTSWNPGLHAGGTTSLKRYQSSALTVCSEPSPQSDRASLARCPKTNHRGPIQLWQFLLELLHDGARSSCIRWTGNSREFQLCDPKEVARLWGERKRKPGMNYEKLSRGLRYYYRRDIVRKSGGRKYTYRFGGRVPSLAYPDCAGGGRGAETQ
Procedure, shortened: as §1

[8] = molecular target: T5, ELF3 (Homo sapiens, UniProt P78545 1-371); settings: protein: recombinant; tags: N-terminal GST; dsDNA, one strand shown
T5 sequence: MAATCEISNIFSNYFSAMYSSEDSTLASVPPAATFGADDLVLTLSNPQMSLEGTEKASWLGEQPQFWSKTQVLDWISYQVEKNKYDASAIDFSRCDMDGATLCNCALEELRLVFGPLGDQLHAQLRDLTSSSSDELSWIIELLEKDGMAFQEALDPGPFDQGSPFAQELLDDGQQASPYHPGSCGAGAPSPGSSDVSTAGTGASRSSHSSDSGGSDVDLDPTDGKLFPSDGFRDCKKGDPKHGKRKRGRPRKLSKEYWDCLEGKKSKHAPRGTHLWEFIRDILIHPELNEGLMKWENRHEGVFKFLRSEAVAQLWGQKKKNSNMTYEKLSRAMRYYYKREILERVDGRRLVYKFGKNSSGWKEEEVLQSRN
Procedure, shortened: as §1

[9] = molecular target: CRX (Homo sapiens, UniProt O43186 1-299); settings: protein: recombinant; tags: N-terminal GST; dsDNA, one strand shown
Chain of CRX (O43186 whole entry): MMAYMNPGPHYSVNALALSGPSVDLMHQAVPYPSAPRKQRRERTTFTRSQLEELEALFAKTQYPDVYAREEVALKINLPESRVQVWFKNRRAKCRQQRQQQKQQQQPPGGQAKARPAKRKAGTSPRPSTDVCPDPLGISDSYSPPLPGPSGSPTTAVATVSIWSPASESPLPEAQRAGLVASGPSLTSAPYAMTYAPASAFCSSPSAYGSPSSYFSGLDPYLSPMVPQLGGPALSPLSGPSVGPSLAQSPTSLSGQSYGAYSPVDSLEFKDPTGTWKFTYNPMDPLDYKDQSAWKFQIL
Procedure, shortened: as §1

[10] = molecular target: ETV1 (Homo sapiens, UniProt P50549 1-477); settings: protein: recombinant; tags: N-terminal GST; dsDNA, one strand shown
Chain of ETV1 (P50549 whole entry): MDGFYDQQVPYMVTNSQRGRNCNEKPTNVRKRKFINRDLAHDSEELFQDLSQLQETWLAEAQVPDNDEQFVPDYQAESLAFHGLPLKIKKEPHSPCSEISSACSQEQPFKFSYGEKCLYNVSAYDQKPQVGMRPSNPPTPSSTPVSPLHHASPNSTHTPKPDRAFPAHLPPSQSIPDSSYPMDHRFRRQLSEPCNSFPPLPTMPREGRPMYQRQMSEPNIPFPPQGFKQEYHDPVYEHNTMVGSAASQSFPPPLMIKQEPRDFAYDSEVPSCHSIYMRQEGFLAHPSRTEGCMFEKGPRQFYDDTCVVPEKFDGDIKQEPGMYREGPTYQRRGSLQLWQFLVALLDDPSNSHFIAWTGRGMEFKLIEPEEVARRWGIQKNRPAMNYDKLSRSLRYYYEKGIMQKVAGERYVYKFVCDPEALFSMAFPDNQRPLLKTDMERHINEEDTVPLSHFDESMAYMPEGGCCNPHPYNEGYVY
Procedure, shortened: as §1

[11] = molecular target: T6, ERF (Homo sapiens, UniProt P50548 1-548); settings: protein: recombinant; tags: N-terminal GST; dsDNA, one strand shown
T6 sequence: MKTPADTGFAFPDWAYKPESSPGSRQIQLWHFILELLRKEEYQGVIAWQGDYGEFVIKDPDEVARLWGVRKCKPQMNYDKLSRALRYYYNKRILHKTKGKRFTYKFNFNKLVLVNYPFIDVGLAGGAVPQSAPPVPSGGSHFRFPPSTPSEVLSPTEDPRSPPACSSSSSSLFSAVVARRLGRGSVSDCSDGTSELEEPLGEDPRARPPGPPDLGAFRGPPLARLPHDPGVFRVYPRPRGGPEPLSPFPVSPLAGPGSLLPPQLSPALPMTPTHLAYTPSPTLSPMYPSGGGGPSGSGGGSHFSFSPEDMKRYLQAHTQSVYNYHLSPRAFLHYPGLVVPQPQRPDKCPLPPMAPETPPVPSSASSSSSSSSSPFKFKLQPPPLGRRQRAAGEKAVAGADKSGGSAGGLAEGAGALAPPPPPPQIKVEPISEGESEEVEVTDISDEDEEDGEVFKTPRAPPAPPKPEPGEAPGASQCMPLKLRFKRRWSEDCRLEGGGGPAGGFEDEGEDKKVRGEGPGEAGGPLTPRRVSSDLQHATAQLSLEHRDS
Procedure, shortened: as §1

[12] = molecular target: T7, ETV3L (Homo sapiens, UniProt Q6ZN32 1-361); settings: protein: recombinant; tags: N-terminal GST; dsDNA, one strand shown
T7 sequence: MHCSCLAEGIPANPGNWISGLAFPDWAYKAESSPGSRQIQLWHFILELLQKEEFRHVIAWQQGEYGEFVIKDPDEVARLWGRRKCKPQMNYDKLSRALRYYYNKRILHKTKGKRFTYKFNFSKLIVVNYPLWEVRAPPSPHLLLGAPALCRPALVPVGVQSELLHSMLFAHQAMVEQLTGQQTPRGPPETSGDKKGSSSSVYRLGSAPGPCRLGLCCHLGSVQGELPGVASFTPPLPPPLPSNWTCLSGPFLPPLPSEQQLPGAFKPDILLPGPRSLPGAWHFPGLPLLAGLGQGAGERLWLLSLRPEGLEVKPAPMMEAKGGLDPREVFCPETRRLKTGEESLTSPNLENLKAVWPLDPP
Procedure, shortened: as §1

[13] = molecular target: T8, ETS2 (Homo sapiens, UniProt P15036 1-469); settings: protein: recombinant; tags: N-terminal GST; dsDNA, one strand shown
T8 sequence: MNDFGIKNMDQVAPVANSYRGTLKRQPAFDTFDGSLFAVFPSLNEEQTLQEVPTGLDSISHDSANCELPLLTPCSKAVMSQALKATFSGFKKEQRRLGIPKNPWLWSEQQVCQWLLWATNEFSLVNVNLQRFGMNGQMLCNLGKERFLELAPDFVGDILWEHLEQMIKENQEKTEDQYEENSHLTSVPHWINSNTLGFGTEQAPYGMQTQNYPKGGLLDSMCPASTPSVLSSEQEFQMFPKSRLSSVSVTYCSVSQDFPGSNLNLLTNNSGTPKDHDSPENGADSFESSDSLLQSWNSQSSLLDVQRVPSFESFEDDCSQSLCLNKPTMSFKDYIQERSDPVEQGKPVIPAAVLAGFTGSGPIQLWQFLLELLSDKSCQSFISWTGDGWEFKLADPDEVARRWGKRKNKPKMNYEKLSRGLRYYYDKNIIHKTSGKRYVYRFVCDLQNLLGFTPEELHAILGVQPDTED
Procedure, shortened: as §1

[14] = molecular target: T9, SPDEF (Homo sapiens, UniProt O95238 1-335); settings: protein: recombinant; tags: N-terminal GST; dsDNA, one strand shown
T9 sequence: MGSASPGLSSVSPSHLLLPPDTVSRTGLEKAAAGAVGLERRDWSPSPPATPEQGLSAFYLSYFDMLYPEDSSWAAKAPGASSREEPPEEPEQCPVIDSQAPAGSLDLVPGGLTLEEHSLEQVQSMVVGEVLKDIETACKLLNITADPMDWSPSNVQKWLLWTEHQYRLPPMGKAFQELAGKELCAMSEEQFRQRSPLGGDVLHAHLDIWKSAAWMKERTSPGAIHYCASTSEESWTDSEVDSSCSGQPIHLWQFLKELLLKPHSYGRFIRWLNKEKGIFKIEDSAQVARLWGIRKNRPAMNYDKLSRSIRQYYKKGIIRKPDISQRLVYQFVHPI
Procedure, shortened: as §1

[15] = molecular target: T10, ETV7 (Homo sapiens, UniProt Q9Y603 1-341); settings: protein: recombinant; tags: N-terminal GST; dsDNA, one strand shown
T10 sequence: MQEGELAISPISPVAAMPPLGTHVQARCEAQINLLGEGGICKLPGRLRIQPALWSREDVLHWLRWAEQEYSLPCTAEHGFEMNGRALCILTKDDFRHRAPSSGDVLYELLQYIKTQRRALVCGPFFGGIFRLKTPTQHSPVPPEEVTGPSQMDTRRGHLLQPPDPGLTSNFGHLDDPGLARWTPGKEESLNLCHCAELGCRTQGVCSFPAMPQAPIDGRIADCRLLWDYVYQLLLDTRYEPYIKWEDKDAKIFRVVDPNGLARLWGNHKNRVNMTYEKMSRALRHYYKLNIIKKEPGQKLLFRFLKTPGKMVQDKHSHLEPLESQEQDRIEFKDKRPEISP
Procedure, shortened: as §1

[16] = molecular target: T11, ELF5 (Homo sapiens, UniProt Q9UKW6-2 1-255); settings: protein: recombinant; tags: N-terminal GST; dsDNA, one strand shown
T11 sequence: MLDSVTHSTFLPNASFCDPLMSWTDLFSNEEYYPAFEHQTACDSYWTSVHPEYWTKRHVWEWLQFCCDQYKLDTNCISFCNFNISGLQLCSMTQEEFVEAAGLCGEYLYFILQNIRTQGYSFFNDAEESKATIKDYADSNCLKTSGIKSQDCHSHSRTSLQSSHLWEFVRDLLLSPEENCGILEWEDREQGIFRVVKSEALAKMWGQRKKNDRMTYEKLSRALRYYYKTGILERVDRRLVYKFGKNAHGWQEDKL
Procedure, shortened: as §1

[17] = molecular target: T12, ETV3 (Homo sapiens, UniProt P41162-2 1-143); settings: protein: recombinant; tags: N-terminal GST; dsDNA, one strand shown
T12 sequence: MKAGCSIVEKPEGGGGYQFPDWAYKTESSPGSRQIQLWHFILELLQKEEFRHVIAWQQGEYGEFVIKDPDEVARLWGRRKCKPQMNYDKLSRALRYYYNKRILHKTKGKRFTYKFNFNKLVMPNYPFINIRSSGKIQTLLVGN
Procedure, shortened: as §1

[18] = molecular target: ETV6 (Homo sapiens, UniProt P41212 1-452); settings: protein: recombinant; tags: N-terminal GST; dsDNA, one strand shown
Chain of ETV6 (P41212 whole entry): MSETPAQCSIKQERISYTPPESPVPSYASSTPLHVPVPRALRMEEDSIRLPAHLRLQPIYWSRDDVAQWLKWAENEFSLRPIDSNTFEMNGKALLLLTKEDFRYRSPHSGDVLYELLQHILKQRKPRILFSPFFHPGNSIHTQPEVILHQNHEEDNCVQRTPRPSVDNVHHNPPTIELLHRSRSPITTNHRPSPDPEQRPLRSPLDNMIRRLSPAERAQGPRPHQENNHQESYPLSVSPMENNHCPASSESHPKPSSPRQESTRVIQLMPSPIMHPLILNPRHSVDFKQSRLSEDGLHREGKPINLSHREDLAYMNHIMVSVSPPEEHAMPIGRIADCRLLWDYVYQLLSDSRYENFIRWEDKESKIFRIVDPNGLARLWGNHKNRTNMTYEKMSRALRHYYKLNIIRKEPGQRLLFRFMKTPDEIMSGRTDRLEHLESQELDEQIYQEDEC
Procedure, shortened: as §1

CTTATT was tested, and the binding signal [1] was 1.46 fold enrichment (6-mer frequency, TF over GST control), the binding signal [2] was 1.42 fold enrichment (6-mer frequency, TF over GST control) and the binding signal [3] was 1.87 fold enrichment (6-mer frequency, TF over GST control). The binding signal [4] was 1.62 fold enrichment (6-mer frequency, TF over GST control), the binding signal [5] was 1.43 fold enrichment (6-mer frequency, TF over GST control) and the binding signal [6] was 1.49 fold enrichment (6-mer frequency, TF over GST control). The binding signal [7] was 1.5 fold enrichment (6-mer frequency, TF over GST control), the binding signal [8] was 1.51 fold enrichment (6-mer frequency, TF over GST control) and the binding signal [9] was 2.55 fold enrichment (6-mer frequency, TF over GST control). For the same sequence, the binding signal [10] was 1.52 fold enrichment (6-mer frequency, TF over GST control), the binding signal [11] was 1.44 fold enrichment (6-mer frequency, TF over GST control) and the binding signal [12] was 1.5 fold enrichment (6-mer frequency, TF over GST control). For the same sequence, the binding signal [13] was 1.51 fold enrichment (6-mer frequency, TF over GST control), the binding signal [14] was 1.54 fold enrichment (6-mer frequency, TF over GST control) and the binding signal [15] was 1.43 fold enrichment (6-mer frequency, TF over GST control). The binding signal [16] was 1.42 fold enrichment (6-mer frequency, TF over GST control), the binding signal [17] was 1.31 fold enrichment (6-mer frequency, TF over GST control) and the binding signal [18] was 1.48 fold enrichment (6-mer frequency, TF over GST control).
